Among the data in the supplement of paper PMC12340641 are relative growth recovery values, retold here.

Counter-ions that a name gives are not always drawn.

The test system of the experiment is HEK293FT dCK*-IKZF1. In words: relative growth recovery (pomalidomide 10 uM = 100%, DMSO = 0%); higher = more growth rescue (IKZF1 fusion degradation). Conditions: compound concentration: 5 uM; AraC concentration: 0.3 uM; overnight pretreatment + 4 days AraC. The procedure, abridged: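 Means of duplicates from different days are given for growth recovery, normalised per plate against a reference degrader and vehicle. The reference degrader set the 100% level and vehicle the 0% level. HEK293FT cells stably expressing a deoxycytidine kinase–IKZF1 fusion (300/well, 384-well) received 5 μM compound 2 h after seeding and, after overnight at 37 °C, 0.3 μM of a nucleoside suicide substrate plus medium for 4 days. Nuclei stained with Hoechst 33342 were then counted by whole-well imaging on day 5.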
Regarding `N=c1ccn2c(n1)O[C@H]1[C@H](O)[C@@H](CO)O[C@H]12` [Cyclocytidine HCl], the relative growth recovery is -12.9%.
`NCCNc1ccc(NCCN)c2c1C(=O)c1ccncc1C2=O.O=C(O)/C=C\C(=O)O.O=C(O)/C=C\C(=O)O` [Pixantrone (dimaleate)]: the relative growth recovery was -1.7%.
`c1ccc(C(NCc2cccnc2)(c2ccccc2)c2ccccc2)cc1`: the relative growth recovery was -0.7%.
`C=CC(=O)Nc1cccc(Oc2nc(Nc3ccc(N4CCN(C)CC4)cc3)ncc2Cl)c1`: the relative growth recovery was -9.69%.
The same measure for `O=c1[nH]c(=O)n([C@H]2C[C@H](O)[C@@H](CO)O2)cc1F` [Floxuridine]: -9.7%; for `COc1ccc(CCN(C)CCc2ccc(OC)c(OC)c2)cc1OC`: 1.83%.
Under `Cc1cc(Nc2ncc(Cl)c(Nc3ccccc3S(=O)(=O)C(C)C)n2)c(OC(C)C)cc1C1CCN(CC(=O)NCCNc2cccc3c2C(=O)N(C2CCC(=O)NC2=O)C3=O)CC1` (centres undefined) stands 24.8%; under `CCCCCCCC/C=C\CCCCCCCC(=O)NCCO` [oleoylethanolamide], 1.78%.
Take `Cn1c(=O)n(-c2ccc(C(C)(C)C#N)cc2)c2c3cc(-c4cnc5ccccc5c4)ccc3ncc21` [Dactolisib (BEZ235, NVP-BEZ235)]: the relative growth recovery was -7.88%.
As to `COc1cc(CN(CCN)C(=O)c2cccs2)ccc1OCc1ccccc1`, the relative growth recovery worked out at 0.355%.
Consider `Clc1ccc(C(Cn2ccnc2)OCc2ccc(Sc3ccccc3)cc2)c(Cl)c1` (centres undefined) [Fenticonazole nitrate], for which the relative growth recovery worked out at 0.87%.
Take `CC(C)/N=c1\cc2n(-c3ccc(Cl)cc3)c3ccccc3nc-2cc1Nc1ccc(Cl)cc1`: the relative growth recovery amounted to 0.915%.
`CN(C)CCOC1=Cc2ccccc2Sc2ccc(Cl)cc21` [zotepine]: the relative growth recovery is -1.67%.
Regarding `O=c1[nH]c2ccccc2n1C1CCN(CCOc2ccccc2)CC1` [oxiperomide], the relative growth recovery stood at 2.25%.
The same measure for `O=C(Nc1ccc2[nH]ccc2c1)c1ccccc1`: -0.01%.
Take `Cn1c(NCCN(CCO)CCCc2ccc([N+](=O)[O-])cc2)cc(=O)n(C)c1=O` [nifekalant]: the relative growth recovery stood at 3.56%.
For `COC1CCN(c2cccc(-c3cc(NC(C)=O)nc(-n4nc(C)cc4C)n3)n2)CC1`, the relative growth recovery was -1.86%.
Take `C=C1/C(=C\C=C2/CCC[C@]3(C)[C@@H]([C@H](C)CCCC(C)(C)O)CC[C@@H]23)C[C@@H](O)C[C@@H]1O` [Calcitriol]: the relative growth recovery was -0.98%.
Under `CSCC1CN(/N=C/c2ccc([N+](=O)[O-])o2)C(=O)O1` (centres undefined) [Nifuratel] stands -1.79%; under `NC(=O)N1c2ccccc2CC(=O)c2ccccc21`, -1.02%.
On to `COc1cccc2c1C(=O)c1c(O)c3c(c(O)c1C2=O)C[C@@](O)(C(=O)CO)C[C@@H]3O[C@H]1C[C@H](N)[C@H](O[C@@H]2CCCCO2)[C@H](C)O1` [Pirarubicin], for which the relative growth recovery was -13.1%.
Under `Cc1cc(Nc2ncc(Cl)c(Nc3ccccc3S(=O)(=O)C(C)C)n2)c(OC(C)C)cc1C1CCN(CCOCCOCCNC(=O)CNc2cccc3c2C(=O)N(C2CCC(=O)NC2=O)C3=O)CC1` (centres undefined) stands 62.7%; under `OC(c1cc(C(F)(F)F)nc2c(C(F)(F)F)cccc12)C1CCCCN1` (centres undefined) [Mefloquine HCl], -6.05%.
The same measure for `NC(=S)N/N=C/c1ncccc1N` [Triapine]: -13%.
Take `CNC(=O)Nc1ccc(-c2nc(N3CC4CCC(C3)O4)c3cnn(C4CCC5(CC4)OCCO5)c3n2)cc1`: the relative growth recovery was -13.5%.
Take `CN1CCN(CCCN2c3ccccc3Sc3ccc(Cl)cc32)CC1`: the relative growth recovery was 1.47%.
With `CNC(=O)c1cccc(-c2ccc3c(N4CCOC[C@@H]4C)nc(N4CCOC[C@@H]4C)nc3n2)c1` [Vistusertib (AZD2014)], the relative growth recovery is -12.9%.
In the case of `CCCCC1C(=O)N(c2ccccc2)N(c2ccc(O)cc2)C1=O` (centres undefined), the relative growth recovery was -12.7%.
`c1ccc2c(c1)CCC[C@H]2Nc1nc2ccccc2[nH]1`: the relative growth recovery is -0.405%.
Under `CCC(=O)O[C@@H]1CC(=O)O[C@H](C)C/C=C/C=C/[C@H](OC(C)=O)[C@H](C)C[C@H](CC=O)[C@H](O[C@@H]2O[C@H](C)[C@@H](O[C@H]3C[C@@](C)(OC(C)=O)[C@@H](OC(=O)CC)[C@H](C)O3)[C@H](N(C)C)[C@H]2O)[C@H]1OC` [Midecamycin Acetate] stands 0.995%; under `COc1cc2c(cc1OC)[C@@H]1Cc3ccc(OC)c(OC)c3CN1CC2` [Rotundine], -10.7%.
With `O=C(N/N=C/c1ccc([N+](=O)[O-])o1)c1ccc(O)cc1`, the relative growth recovery is -2%.
With `OC1(c2ccc(Cl)c(C(F)(F)F)c2)CCN(CCCC(c2ccc(F)cc2)c2ccc(F)cc2)CC1`, the relative growth recovery was -5.21%.
The same measure for `CC[C@@]1(O)C(=O)OCc2c1cc1n(c2=O)Cc2cc3cc(O)ccc3nc2-1` [10-Hydroxycamptothecin]: -13.2%.
